About 79,000 compounds went through this panel and 15% of them were active in at least one assay; those are over-represented in the sample as a whole. Values without a mark were called inactive. Calls of active or inactive are those of the source. Cut-off read from the data, not from the text of the source: active = growth inhibition above about 70%; inactive = the rest.
Tests used:
[1] = NCI Yeast Anticancer Drug Screen. Data for the rad50 strain (AID 155);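 note: 0% = growth of vehicle-only cultures of the same strain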; conditions: S. cerevisiae rad50 strain growth inhibition, hits give high values
In short: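 A DNA repair-deficient yeast mutant serves as the test organism; compound-induced growth inhibition is calculated against vehicle-treated cells.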

[2] = NCI Yeast Anticancer Drug Screen. Data for the mec2-1 strain (AID 157); conditions: S. cerevisiae mec2-1 strain, hits give high values
In short: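 mec2-1 yeast strain, carrying an alteration in DNA damage repair or cell cycle control, was exposed to compounds; growth inhibition was measured relative to vehicle-treated controls.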

[3] = NCI Yeast Anticancer Drug Screen. Data for the sgs1 mgt1 strain (AID 161);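 note: 0% = growth of cultures given vehicle only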; conditions: S. cerevisiae sgs1 mgt1 strain, hits give high values
In short: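 Compounds are added to genetically altered yeast, and growth is compared with cultures given vehicle alone to give percent inhibition.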

[4] = NCI Yeast Anticancer Drug Screen. Data for the cln2 rad14 strain (AID 165);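 note: 0% = growth equal to vehicle treated cultures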; conditions: S. cerevisiae cln2 rad14 strain, hits give high values
In short: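 Yeast carrying cln2 and rad14 alterations (cell cycle control and DNA damage repair) were exposed to compounds. Growth inhibition was measured against vehicle-treated controls.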

[5] = NCI Yeast Anticancer Drug Screen. Data for the bub3 strain (AID 167); conditions: S. cerevisiae bub3 mutant strain, hits give high values
In short: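 Inhibition values come from growth of compound-treated mutant yeast normalised to vehicle-treated controls.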

[6] = NCI Yeast Anticancer Drug Screen. Data for the mlh1 rad18 strain (AID 175); conditions: S. cerevisiae mlh1 rad18 strain growth inhibition, hits give high values
In short: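 Growth inhibition of the yeast strain was measured after compound exposure and expressed relative to vehicle-treated controls. The strain carries defined defects in DNA damage repair.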

[7] = at 5.0 µM (retest, dose inferred, filed as 0.5)
[8] = at 50.0 µM (retest, dose inferred, filed as 5.0)

SMILES	growth inhibition [1, 7]	growth inhibition [1, 8]	growth inhibition ([1]; at 50.0 µM)	growth inhibition [2, 7]	growth inhibition [2, 8]	growth inhibition ([2]; at 50.0 µM)	growth inhibition [3, 7]	growth inhibition [3, 8]	growth inhibition ([3]; at 50.0 µM)	growth inhibition [4, 7]	growth inhibition [4, 8]	growth inhibition ([4]; at 50.0 µM)	growth inhibition [5, 7]	growth inhibition [5, 8]	growth inhibition ([5]; at 50.0 µM)	growth inhibition [6, 7]	growth inhibition [6, 8]	growth inhibition ([6]; at 50.0 µM)
CCC[CH2][Sn]([CH2]CCC)([NH]c1ncnc2[nH]cnc12)[NH]c1ncnc2[nH]cnc12	14%	96% (active)	87.8% (active)	14%	98% (active)	91.7% (active)	24%	94% (active)	85.5% (active)	30%	89% (active)	85.2% (active)	14%	95% (active)	87.6% (active)	20%	98% (active)	86.9% (active)
CC(=O)N1c2ccccc2Sc2ccc3ccc(C(=O)CCl)cc3c21	81% (active)	97% (active)	87.2% (active)	83% (active)	98% (active)	90.5% (active)	92% (active)	98% (active)	89.9% (active)	70% (active)	97% (active)	88.3% (active)	93% (active)	97% (active)	89.2% (active)	65%	97% (active)	87.8% (active)
S=C(NCCc1ccccn1)N/N=C/c1ccccn1	10%	99% (active)	76.5% (active)	-1%	99% (active)	84.9% (active)	7%	98% (active)	88.3% (active)	-3%	97% (active)	89.8% (active)	-17%	99% (active)	90.4% (active)	28%	99% (active)	91.5% (active)
C#CCN1CCN(C(=S)N/N=C(\C)c2ccccn2)CC1	22%	99% (active)	99.5% (active)	19%	100% (active)	99.7% (active)	20%	100% (active)	99.5% (active)	21%	99% (active)	99.4% (active)	14%	99% (active)	99.3% (active)	52%	100% (active)	99.3% (active)

Reference: PubChem BioAssay (NCI)
